The sequences below were run against Myc;MaxL (Homo sapiens;Homo sapiens, UniProt P01106-1;P61244 1-439;1-160, |) (assay: universal protein-binding microarray (PBM); PBS-based mixture, 10 nM His-tagged protein dimer, 2% milk, 200 ng/uL BSA, 50 ng/uL salmon testes DNA, 0.02% TX-100; detection with Alexa 488 anti-His antibody;; high values mean tight binding). Settings: protein: recombinant;recombinant; tags: C-terminal His-tag (pET21a);C-terminal His-tag (pET21a); copies: 1;1; dsDNA, one strand shown.
Chain of Myc;MaxL (P01106 16-454, chain 1 of 2): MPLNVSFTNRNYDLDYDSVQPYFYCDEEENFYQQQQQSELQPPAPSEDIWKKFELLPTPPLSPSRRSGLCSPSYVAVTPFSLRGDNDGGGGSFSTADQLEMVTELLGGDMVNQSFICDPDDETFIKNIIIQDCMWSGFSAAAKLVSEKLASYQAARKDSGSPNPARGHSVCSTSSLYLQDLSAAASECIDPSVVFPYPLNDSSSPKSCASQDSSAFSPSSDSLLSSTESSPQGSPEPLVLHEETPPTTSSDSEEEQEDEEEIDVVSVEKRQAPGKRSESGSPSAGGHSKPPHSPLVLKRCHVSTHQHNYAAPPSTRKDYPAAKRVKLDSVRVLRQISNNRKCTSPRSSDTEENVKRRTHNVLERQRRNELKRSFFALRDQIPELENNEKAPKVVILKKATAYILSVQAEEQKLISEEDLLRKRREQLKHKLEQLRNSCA
Chain of Myc;MaxL (P61244 whole entry, chain 2 of 2): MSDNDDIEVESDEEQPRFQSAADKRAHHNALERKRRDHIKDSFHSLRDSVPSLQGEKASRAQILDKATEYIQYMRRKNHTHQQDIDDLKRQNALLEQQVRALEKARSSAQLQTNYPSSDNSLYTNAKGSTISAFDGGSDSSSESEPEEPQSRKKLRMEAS
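Note: fluorescence intensity normalized to that of the highest-ranked 8-mer.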

Row | Sequence | binding signal [normalized occupancy]
1 | CACGTGTC | 0.761
2 | CACGTGGC | 0.927
3 | CACGTGCC | 0.732
4 | AACACGTG | 0.784
5 | CACGTGGA | 0.81
6 | ACACGTGC | 0.766
7 | AGCACGTG | 0.947
8 | ACCACGTG | 0.875
9 | ACACGTGG | 0.895
10 | CACGTGCG | 0.798
11 | CACGTGGG | 0.757
12 | CCACGTGG | 0.959
13 | CCACGTGC | 0.978
14 | ACACGTGT | 0.833
